Measured values from the supplement of paper PMC10849652.
About 8,800 targets were measured; listed, in parts, are those with a hit and a random draw of the rest. About 0.5% of all pairs of compound and target were hits.

Key:
Test in all cases: log2 fold change, soluble protein after heating vs DMSO (PISA); higher = thermal stabilisation; K562 lysate, 10 uM; active = over 0.2 and 3.5 SD of the protein, either way, in both replicates (recomputed)
[1] = compound: NCC(=O)Nc1ccc(-n2nc(C(F)(F)F)cc2-c2ccc3c(ccc4ccccc43)c2)cc1
Outline: (§1)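 The values are log-two fold changes in thermal stability compared with solvent controls and come from duplicates. They were obtained by TMTpro 16plex LC-MS/MS, with channel sums equalised, on the supernatant after 21,000xg for 90 min. That supernatant came from crude K562 extract at 1 mg/mL protein treated with 10 μM compound for 30 min, heated for 3 min across 48°C-58°C, pooled and brought to 0.5% NP-40 at 4°C.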

vorinostat = compound: O=C(CCCCCCC(=O)Nc1ccccc1)NO [vorinostat]
Outline: as §1

silmitasertib = compound: O=C(O)c1ccc2c(c1)nc(Nc1cccc(Cl)c1)c1ccncc12 [silmitasertib]
Outline: as §1

[2] = compound: O=C1NC(=O)C(c2cnc3ccccn23)=C1c1cn2c3c(cc(F)cc13)CN(C(=O)N1CCCCC1)CC2
Outline: as §1

entospletinib = compound: c1cn2cc(-c3ccc4cn[nH]c4c3)nc(Nc3ccc(N4CCOCC4)cc3)c2n1 [entospletinib]
Outline: as §1

Target: VPS16 (UniProt Q9H269)
UniProt Q9H269, sequence (Q9H269 whole entry, looked up): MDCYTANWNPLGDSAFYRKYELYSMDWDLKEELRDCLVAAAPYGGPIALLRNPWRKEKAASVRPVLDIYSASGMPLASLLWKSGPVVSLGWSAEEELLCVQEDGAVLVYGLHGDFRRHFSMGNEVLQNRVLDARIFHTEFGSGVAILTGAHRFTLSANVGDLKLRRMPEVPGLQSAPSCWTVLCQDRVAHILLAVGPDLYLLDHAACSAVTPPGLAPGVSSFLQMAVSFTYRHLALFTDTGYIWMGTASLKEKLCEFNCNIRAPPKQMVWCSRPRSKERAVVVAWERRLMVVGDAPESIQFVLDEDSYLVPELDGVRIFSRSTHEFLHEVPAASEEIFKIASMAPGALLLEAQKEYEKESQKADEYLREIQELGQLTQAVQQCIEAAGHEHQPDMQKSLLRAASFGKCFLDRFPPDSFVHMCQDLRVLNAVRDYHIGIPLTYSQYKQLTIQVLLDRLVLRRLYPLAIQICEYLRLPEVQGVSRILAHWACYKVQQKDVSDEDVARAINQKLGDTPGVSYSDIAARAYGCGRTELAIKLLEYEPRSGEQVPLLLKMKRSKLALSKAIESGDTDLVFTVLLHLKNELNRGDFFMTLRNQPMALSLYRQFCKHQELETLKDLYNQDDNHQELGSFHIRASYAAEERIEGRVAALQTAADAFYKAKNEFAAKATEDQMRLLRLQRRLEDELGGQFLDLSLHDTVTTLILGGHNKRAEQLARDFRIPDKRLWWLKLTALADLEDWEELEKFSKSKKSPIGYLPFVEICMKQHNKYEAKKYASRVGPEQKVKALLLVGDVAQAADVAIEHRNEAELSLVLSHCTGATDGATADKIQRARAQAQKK
- log2 fold change [1]: -0.047 (inactive)
- log2 fold change (vorinostat): -0.543 (active)
- log2 fold change (silmitasertib): 0.076 (inactive)
- log2 fold change [2]: -0.01 (inactive)
- log2 fold change (entospletinib): 0.03 (inactive)

Target: USP8 (UniProt P40818)
UniProt P40818, sequence (P40818 whole entry, looked up): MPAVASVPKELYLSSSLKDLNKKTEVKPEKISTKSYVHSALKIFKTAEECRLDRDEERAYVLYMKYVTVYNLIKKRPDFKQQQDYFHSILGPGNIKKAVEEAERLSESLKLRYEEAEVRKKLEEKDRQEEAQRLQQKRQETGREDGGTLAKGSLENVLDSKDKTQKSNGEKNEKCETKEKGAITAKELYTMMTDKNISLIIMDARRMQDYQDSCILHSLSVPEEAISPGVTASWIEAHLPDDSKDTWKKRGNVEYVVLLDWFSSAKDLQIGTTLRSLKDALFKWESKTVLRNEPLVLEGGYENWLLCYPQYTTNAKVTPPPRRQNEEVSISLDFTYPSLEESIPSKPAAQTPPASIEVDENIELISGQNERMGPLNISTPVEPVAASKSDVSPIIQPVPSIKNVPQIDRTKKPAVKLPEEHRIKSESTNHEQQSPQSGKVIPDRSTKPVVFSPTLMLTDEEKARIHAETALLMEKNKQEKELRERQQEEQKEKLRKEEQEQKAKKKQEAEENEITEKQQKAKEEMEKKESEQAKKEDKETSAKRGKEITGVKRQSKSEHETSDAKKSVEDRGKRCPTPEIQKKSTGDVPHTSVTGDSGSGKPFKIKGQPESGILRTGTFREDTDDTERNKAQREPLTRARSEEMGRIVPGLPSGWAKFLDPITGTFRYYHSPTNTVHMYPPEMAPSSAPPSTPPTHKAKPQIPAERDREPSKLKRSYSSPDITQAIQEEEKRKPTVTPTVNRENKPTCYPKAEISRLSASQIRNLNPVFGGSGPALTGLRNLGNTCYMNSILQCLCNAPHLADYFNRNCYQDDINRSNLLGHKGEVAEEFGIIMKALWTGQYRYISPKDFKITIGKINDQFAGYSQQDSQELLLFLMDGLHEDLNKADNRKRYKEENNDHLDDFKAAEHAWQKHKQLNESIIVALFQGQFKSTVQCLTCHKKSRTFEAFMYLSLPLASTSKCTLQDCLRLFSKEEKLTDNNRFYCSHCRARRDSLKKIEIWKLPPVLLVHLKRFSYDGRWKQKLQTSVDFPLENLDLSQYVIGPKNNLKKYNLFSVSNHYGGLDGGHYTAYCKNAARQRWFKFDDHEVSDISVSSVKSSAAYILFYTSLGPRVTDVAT
- log2 fold change [1]: 0.012 (inactive)
- log2 fold change (vorinostat): -0.324 (active)
- log2 fold change (silmitasertib): 0.013 (inactive)
- log2 fold change [2]: 0.009 (inactive)
- log2 fold change (entospletinib): 0.012 (inactive)

Target: XPO5 (UniProt Q9HAV4)
UniProt Q9HAV4, sequence (Q9HAV4 whole entry, looked up): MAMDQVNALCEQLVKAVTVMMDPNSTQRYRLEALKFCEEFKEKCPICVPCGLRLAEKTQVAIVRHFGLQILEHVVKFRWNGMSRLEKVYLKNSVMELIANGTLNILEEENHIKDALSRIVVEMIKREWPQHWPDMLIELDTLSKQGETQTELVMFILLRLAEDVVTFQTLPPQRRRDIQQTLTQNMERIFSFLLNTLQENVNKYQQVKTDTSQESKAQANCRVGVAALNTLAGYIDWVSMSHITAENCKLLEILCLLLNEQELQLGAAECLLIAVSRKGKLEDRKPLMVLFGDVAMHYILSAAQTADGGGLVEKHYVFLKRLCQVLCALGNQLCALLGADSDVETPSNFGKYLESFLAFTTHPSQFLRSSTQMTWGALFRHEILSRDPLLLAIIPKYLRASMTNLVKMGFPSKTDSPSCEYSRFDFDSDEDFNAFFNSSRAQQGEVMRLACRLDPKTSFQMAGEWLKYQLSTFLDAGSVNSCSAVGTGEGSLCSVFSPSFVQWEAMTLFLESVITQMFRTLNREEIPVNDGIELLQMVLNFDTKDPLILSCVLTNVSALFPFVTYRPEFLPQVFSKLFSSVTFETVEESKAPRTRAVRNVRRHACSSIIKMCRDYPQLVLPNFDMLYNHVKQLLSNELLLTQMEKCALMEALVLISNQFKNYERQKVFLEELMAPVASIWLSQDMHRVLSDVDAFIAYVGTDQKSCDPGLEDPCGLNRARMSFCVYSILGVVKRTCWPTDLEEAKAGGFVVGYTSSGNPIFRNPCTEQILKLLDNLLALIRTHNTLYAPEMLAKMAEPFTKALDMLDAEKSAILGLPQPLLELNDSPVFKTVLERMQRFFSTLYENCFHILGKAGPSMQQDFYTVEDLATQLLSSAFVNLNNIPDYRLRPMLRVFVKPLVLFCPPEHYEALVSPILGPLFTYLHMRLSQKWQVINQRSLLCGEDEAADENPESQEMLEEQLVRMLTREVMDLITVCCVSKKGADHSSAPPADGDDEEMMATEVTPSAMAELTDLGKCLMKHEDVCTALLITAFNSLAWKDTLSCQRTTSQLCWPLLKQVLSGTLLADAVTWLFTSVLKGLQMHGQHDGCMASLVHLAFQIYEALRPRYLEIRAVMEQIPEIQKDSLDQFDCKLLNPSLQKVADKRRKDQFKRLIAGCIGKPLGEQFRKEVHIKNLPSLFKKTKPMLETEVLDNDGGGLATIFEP
- log2 fold change [1]: 0 (inactive)
- log2 fold change (vorinostat): -0.574 (active)
- log2 fold change (silmitasertib): 0.035 (inactive)
- log2 fold change [2]: 0.011 (inactive)
- log2 fold change (entospletinib): 0.015 (inactive)

Target: ZKSCAN8 (UniProt Q15776)
- log2 fold change [1]: 0.015 (inactive)
- log2 fold change (vorinostat): 0.229 (inactive)
- log2 fold change (silmitasertib): -0.005 (inactive)
- log2 fold change [2]: 0.055 (inactive)
- log2 fold change (entospletinib): -0.002 (inactive)

Target: YTHDF3 (UniProt Q7Z739)
UniProt Q7Z739, sequence (Q7Z739 whole entry, looked up): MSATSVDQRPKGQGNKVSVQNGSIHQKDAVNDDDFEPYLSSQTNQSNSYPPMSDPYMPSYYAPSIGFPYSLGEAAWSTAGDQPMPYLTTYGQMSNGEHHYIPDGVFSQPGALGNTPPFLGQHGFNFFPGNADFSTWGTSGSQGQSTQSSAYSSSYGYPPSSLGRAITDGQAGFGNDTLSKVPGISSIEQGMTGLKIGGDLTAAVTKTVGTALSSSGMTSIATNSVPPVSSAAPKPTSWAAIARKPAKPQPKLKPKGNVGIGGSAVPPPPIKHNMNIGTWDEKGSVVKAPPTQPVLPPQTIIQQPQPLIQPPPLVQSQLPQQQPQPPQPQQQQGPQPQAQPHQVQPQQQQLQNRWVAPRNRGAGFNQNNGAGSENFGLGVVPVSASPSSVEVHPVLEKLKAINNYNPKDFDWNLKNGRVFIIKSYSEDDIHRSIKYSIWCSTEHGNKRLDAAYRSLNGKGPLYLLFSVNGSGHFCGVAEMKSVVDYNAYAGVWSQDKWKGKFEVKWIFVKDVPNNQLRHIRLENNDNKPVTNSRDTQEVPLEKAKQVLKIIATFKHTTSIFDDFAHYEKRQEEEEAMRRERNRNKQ
- log2 fold change [1]: 0.064 (inactive)
- log2 fold change (vorinostat): 0.03 (inactive)
- log2 fold change (silmitasertib): -0.084 (inactive)
- log2 fold change [2]: -0.169 (inactive)
- log2 fold change (entospletinib): 0.006 (inactive)

Target: ZNF451 (UniProt Q9Y4E5)
UniProt Q9Y4E5, sequence (Q9Y4E5 whole entry, looked up): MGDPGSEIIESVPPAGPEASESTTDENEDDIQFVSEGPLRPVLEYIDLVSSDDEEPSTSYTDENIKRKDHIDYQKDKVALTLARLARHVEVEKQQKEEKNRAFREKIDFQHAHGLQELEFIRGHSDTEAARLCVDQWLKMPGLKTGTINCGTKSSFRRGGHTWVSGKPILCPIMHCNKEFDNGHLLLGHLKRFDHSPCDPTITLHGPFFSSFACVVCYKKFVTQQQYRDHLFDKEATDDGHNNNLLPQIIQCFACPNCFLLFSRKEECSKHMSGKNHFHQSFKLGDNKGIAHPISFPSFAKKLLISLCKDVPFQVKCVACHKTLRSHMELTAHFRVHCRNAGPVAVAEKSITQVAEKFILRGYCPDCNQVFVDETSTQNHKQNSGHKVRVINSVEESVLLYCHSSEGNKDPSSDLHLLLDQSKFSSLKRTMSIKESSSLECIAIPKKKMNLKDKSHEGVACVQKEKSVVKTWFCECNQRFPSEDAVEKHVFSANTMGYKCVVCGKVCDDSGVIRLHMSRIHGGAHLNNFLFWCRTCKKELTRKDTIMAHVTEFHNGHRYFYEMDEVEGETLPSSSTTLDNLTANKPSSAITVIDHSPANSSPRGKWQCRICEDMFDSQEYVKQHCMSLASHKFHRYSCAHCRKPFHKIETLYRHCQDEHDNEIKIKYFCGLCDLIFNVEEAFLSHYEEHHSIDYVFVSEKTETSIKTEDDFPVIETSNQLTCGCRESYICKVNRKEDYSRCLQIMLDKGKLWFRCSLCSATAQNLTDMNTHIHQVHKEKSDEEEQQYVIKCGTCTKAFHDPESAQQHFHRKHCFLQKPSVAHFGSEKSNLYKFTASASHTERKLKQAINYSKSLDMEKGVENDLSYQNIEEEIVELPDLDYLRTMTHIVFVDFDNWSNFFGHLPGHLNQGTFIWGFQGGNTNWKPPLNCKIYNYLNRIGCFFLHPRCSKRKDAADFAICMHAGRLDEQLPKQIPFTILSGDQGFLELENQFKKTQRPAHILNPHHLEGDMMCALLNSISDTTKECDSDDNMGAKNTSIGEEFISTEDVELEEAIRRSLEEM
- log2 fold change [1]: 0.064 (inactive)
- log2 fold change (vorinostat): -0.538 (active)
- log2 fold change (silmitasertib): -0.003 (inactive)
- log2 fold change [2]: -0.013 (inactive)
- log2 fold change (entospletinib): 0.019 (inactive)

Target: ZMYM4 (UniProt Q5VZL5)
- log2 fold change [1]: 0.05 (inactive)
- log2 fold change (vorinostat): -0.383 (active)
- log2 fold change (silmitasertib): -0.016 (inactive)
- log2 fold change [2]: 0.009 (inactive)
- log2 fold change (entospletinib): -0.013 (inactive)
